{"source": "PubChem BioAssay AID1159580", "about": "(chemical genetic matrix, 2015)", "assay": "chemical genetic growth profiling, strain panel (AID 1159580);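 also: tested at 20 µM; growth read once vehicle control cultures reached saturation at 30 °C; 1 = growth at the plate median or of vehicle wells; lower values mean less growth of the strain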", "conditions": "S. cerevisiae deletion strains, growth OD", "note": "About 2,000 (36%) of roughly 5,500 compounds were called active. Another 18% or so got no clear call; they are omitted. This is one part of the list. Values without a mark were called inactive. Rule as the data show it: active = normalized growth mostly below about 0.91 (no sharp cut-off); inconclusive = no clear call, values can overlap the other calls; inactive = mostly above about 0.92.", "data": [{"smiles": "c1ccc(CCCN2CCN(CCOC(c3ccccc3)c3ccccc3)CC2)cc1", "values": [{"measurement": "normalized growth", "setting": "locus YAL013W, strain DEP1, hits give low values", "result": 0.977}, {"measurement": "normalized growth", "setting": "locus YAL040C, strain CLN3, hits give low values", "result": 0.967}, {"measurement": "normalized growth", "setting": "locus YCL061C, strain MRC1 (second series), hits give low values", "result": "0.932 (active)"}, {"measurement": "normalized growth", "setting": "locus YDR363W, strain ESC2, hits give low values", "result": 0.941}, {"measurement": "normalized growth", "setting": "locus YER002W, strain NOP16, hits give low values", "result": 0.998}, {"measurement": "normalized growth", "setting": "locus YJR075W, strain HOC1, hits give low values", "result": 0.93}, {"measurement": "normalized growth", "setting": "locus YMR263W, strain SAP30, hits give low values", "result": 0.992}, {"measurement": "normalized growth", "setting": "locus YNL175C, strain NOP13, hits give low values", "result": 0.996}, {"measurement": "normalized growth", "setting": "locus YNL197C, strain WHI3, hits give low values", "result": 0.991}, {"measurement": "normalized growth", "setting": "locus YNL224C, strain SQS1, hits give low values", "result": 1.02}, {"measurement": "normalized growth", "setting": "locus YOR083W, strain WHI5 (second series), hits give low values", "result": 0.881}, {"measurement": "normalized growth", "setting": "locus YPL055C, strain LGE1, hits give low values", "result": 0.95}]}]}
